Where “and” joins values, the source holds several entries; their conditions need not be identical. Identical values can stand only once. This is part of a sample that, as a whole, favours compounds with a hit. Of some 79,000 tested, about 15% had one in any assay. Calls of active or inactive are those of the source. Rule as the data show it: active = growth inhibition above about 70%; inactive = the rest.
test: NCI Yeast Anticancer Drug Screen. Data for the cln2 rad14 strain (AID 165);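 also: 0% = growth equal to vehicle treated cultures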; settings: S. cerevisiae cln2 rad14 strain, stronger effect = higher value; at 50.0 µM unless noted
How it was run: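 Readout is yeast growth inhibition versus vehicle-treated controls, using a strain with cln2 and rad14 alterations exposed to compound.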

Row | SMILES | growth inhibition
1 | CCCCCCCCCCCCCCCCCCOC(=O)CC(C)=O | -5% (inactive)
2 | Clc1nc(-c2ccccc2)ns1 | 1.45% (inactive)
3 | O=S(=O)(Cl)c1ccc(Cl)cc1 | 1.5% (inactive)
4 | COC(=O)c1nnn(-c2ccc(Cl)cc2C)c1C(=O)c1ccc(OC)cc1 | -2.45% (inactive)
5 | C#CC1(O)C2CCc3cc(OC)ccc3C2CCC1(C)C(=O)OC (stereo not given) | 6.85% (inactive)
6 | CCCCCCC(=O)C/C(CCC(=O)N(Cc1ccccc1)Cc1ccccc1)=N\Nc1ccc([N+](=O)[O-])cc1[N+](=O)[O-] | 27.4% (inactive)
7 | CC1CCC(c2ccccc2)(c2ccccc2)C1=O (stereo not given) | -15% (inactive)
8 | OCC1OC(O)C(O)C(O)C1O (stereo not given) | -19.4% (inactive) and 16.8% (inactive)
9 | CC(=O)NC(C)c1ccccc1 (stereo not given) | -11.9% (inactive)
10 | CCCOC(=O)C1C(c2ccc(OC)cc2)NC(c2ccc(OC)cc2)C(C(=O)OCCC)S1(=O)=O (stereo not given) | -5% (inactive)
11 | CCOC(=O)COc1cc2c(cc1C(CC)c1ccc(OC)cc1)OCO2 (stereo not given) | -20.1% (inactive)
12 | CC12C(=O)C(C(c3ccccc3)=C1c1ccccc1)C1C(=O)OC(=O)C12 (stereo not given) | -1.6% (inactive)
13 | C=C1CC2C=CC1C2 (stereo not given) | 0.25% (inactive)
14 | COc1ccc(C2S/C(=C\c3ccc(OC)cc3OC)C(=O)N2NC(=O)Cc2ccccc2)cc1 (stereo not given) | -59.6% (inactive)
15 | C/C(=N\NS(=O)(=O)c1ccc(C)cc1)c1cccs1 | 4.2% (inactive)
16 | COc1ccc2[nH]c3cc4c(=O)c5cc(OC)ccc5[nH]c4cc3c(=O)c2c1 | 5.05% (inactive)
17 | O=C(O)c1ccc(NCO)cc1 | 33.7% (inactive)
18 | Clc1ccc(N=Nc2nc3ccccc3nc2N=Nc2ccc(Cl)cc2Cl)c(Cl)c1 | 3.25% (inactive)
19 | CN(C)CCCC(=O)O | 2.8% (inactive)
20 | O=Cc1ccc(OC(=O)Nc2ccc([N+](=O)[O-])cc2)cc1 | -2.7% (inactive)

Row | SMILES | growth inhibition
21 | CC(C)OC(=O)/C=C/CCCC1CCCCC1 | 2.35% (inactive)
22 | O=CNc1cccnc1C1OCCO1 | -13.3% (inactive)
23 | COC1OC(CI)C(O)C(O)C1O (stereo not given) | -24.2% (inactive)
24 | C/C(=N\NS(=O)(=O)c1c(C)cc(C)cc1C)c1ccc[n+]([O-])n1 | 15.1% (inactive)
25 | COc1ccc(C=NCC(OC)OC)cc1OCc1ccccc1 | -16.4% (inactive)
26 | COCCOC(=O)COc1ccccc1 | 3.5% (inactive)
27 | c1ccc(C2=NN(c3ccccc3)CC2)cc1 | 9.25% (inactive)
28 | COc1cccc(N(CN2CC=CC2=O)C(C)=O)c1 | 18.6% (inactive)
29 | CCN(CC)CCC(=O)c1ccc(Cl)cc1 | 10.3% (inactive)
30 | CC1=NN(c2ccc(S(=O)(=O)O)cc2)C(=O)C1N=Nc1ccc(-c2ccc(N=Nc3ccc(O)c(C(=O)O)c3)c(C)c2)cc1C (stereo not given) | 17.1% (inactive)
31 | c1ccc(CNCCNCc2ccccc2)cc1 | -56.7% (inactive) and -11.3% (inactive)
32 | Cc1ccc(CC2CC(=O)NC2=O)cc1 (stereo not given) | 2.15% (inactive)
33 | CC(CN(C)C)C(=O)/C=C/c1ccc(Cl)cc1 (stereo not given) | 2.8% (inactive)
34 | O=C1NC(=O)c2c(O)cccc21 | 18.2% (inactive)
35 | CCN(CC)CCN(C(=O)C(C)(C)C)c1ccccc1N | -18.6% (inactive)
36 | CC1=C(CCC(=O)O)c2cc3nc(cc4[nH]c(cc5[nH]c(cc1n2)c(C)c5C1CC1C(=O)O)c(C)c4C1CC1C(=O)O)C(C)=C3CCC(=O)O (stereo not given) | -0.6% (inactive)
37 | C/C(CCC(CC(=O)O)C(C)C)=N\NC(N)=O (stereo not given) | -35.9% (inactive)
38 | CCC(C(=O)O)C(=O)O.[NH2-].[NH2-].[Pt+2] | 14.1% (inactive)
39 | CC1C2=C(CC(C)(C)CC2=O)NC2=C1C(=O)CC(C)(C)C2 | -9.85% (inactive)
40 | Cc1n[nH]c(=O)n1/N=C/c1ccncc1 | -17% (inactive)

test: NCI Yeast Anticancer Drug Screen. Data for the bub3 strain (AID 167); settings: S. cerevisiae bub3 mutant strain, stronger effect = higher value; at 50.0 µM unless noted
How it was run: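 Whole-cell yeast assay. The mutant strain was incubated with compounds, and growth inhibition was determined by comparison with vehicle-treated cells.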

Row | SMILES | growth inhibition
41 | CCCCCCCCCCCCCCCCCCOC(=O)CC(C)=O | -9.2% (inactive)
42 | Clc1nc(-c2ccccc2)ns1 | -6.85% (inactive)
43 | O=S(=O)(Cl)c1ccc(Cl)cc1 | -16.6% (inactive)
44 | COC(=O)c1nnn(-c2ccc(Cl)cc2C)c1C(=O)c1ccc(OC)cc1 | -9.1% (inactive)
45 | C#CC1(O)C2CCc3cc(OC)ccc3C2CCC1(C)C(=O)OC (stereo not given) | -11.9% (inactive)
46 | CCCCCCC(=O)C/C(CCC(=O)N(Cc1ccccc1)Cc1ccccc1)=N\Nc1ccc([N+](=O)[O-])cc1[N+](=O)[O-] | -11.4% (inactive)
47 | CC1CCC(c2ccccc2)(c2ccccc2)C1=O (stereo not given) | -1.15% (inactive)
48 | OCC1OC(O)C(O)C(O)C1O (stereo not given) | -4.1% (inactive) and 2.1% (inactive)
49 | CC(=O)NC(C)c1ccccc1 (stereo not given) | -1.55% (inactive)
50 | CCCOC(=O)C1C(c2ccc(OC)cc2)NC(c2ccc(OC)cc2)C(C(=O)OCCC)S1(=O)=O (stereo not given) | -19.4% (inactive)
51 | CCOC(=O)COc1cc2c(cc1C(CC)c1ccc(OC)cc1)OCO2 (stereo not given) | 16.4% (inactive)
52 | CC12C(=O)C(C(c3ccccc3)=C1c1ccccc1)C1C(=O)OC(=O)C12 (stereo not given) | -11.9% (inactive)
53 | C=C1CC2C=CC1C2 (stereo not given) | -15.8% (inactive)
54 | COc1ccc(C2S/C(=C\c3ccc(OC)cc3OC)C(=O)N2NC(=O)Cc2ccccc2)cc1 (stereo not given) | -14.1% (inactive)
55 | C/C(=N\NS(=O)(=O)c1ccc(C)cc1)c1cccs1 | 10.2% (inactive)
56 | COc1ccc2[nH]c3cc4c(=O)c5cc(OC)ccc5[nH]c4cc3c(=O)c2c1 | -2.9% (inactive)
57 | O=C(O)c1ccc(NCO)cc1 | 4.3% (inactive)
58 | Clc1ccc(N=Nc2nc3ccccc3nc2N=Nc2ccc(Cl)cc2Cl)c(Cl)c1 | -5.75% (inactive)
59 | CN(C)CCCC(=O)O | -31.9% (inactive)
60 | O=Cc1ccc(OC(=O)Nc2ccc([N+](=O)[O-])cc2)cc1 | 46.6% (inactive)

Row | SMILES | growth inhibition
61 | CC(C)OC(=O)/C=C/CCCC1CCCCC1 | 18.7% (inactive)
62 | O=CNc1cccnc1C1OCCO1 | -4.75% (inactive)
63 | COC1OC(CI)C(O)C(O)C1O (stereo not given) | 37.8% (inactive)
64 | C/C(=N\NS(=O)(=O)c1c(C)cc(C)cc1C)c1ccc[n+]([O-])n1 | -12.8% (inactive)
65 | COc1ccc(C=NCC(OC)OC)cc1OCc1ccccc1 | -3.05% (inactive)
66 | COCCOC(=O)COc1ccccc1 | -8% (inactive)
67 | c1ccc(C2=NN(c3ccccc3)CC2)cc1 | 9.35% (inactive)
68 | COc1cccc(N(CN2CC=CC2=O)C(C)=O)c1 | -16.8% (inactive)
69 | CCN(CC)CCC(=O)c1ccc(Cl)cc1 | 1.05% (inactive)
70 | CC1=NN(c2ccc(S(=O)(=O)O)cc2)C(=O)C1N=Nc1ccc(-c2ccc(N=Nc3ccc(O)c(C(=O)O)c3)c(C)c2)cc1C (stereo not given) | 23.4% (inactive)
71 | c1ccc(CNCCNCc2ccccc2)cc1 | -11.7% (inactive) and 0.05% (inactive)
72 | Cc1ccc(CC2CC(=O)NC2=O)cc1 (stereo not given) | 10.5% (inactive)
73 | CC(CN(C)C)C(=O)/C=C/c1ccc(Cl)cc1 (stereo not given) | -13.7% (inactive)
74 | O=C1NC(=O)c2c(O)cccc21 | 13.4% (inactive)
75 | CCN(CC)CCN(C(=O)C(C)(C)C)c1ccccc1N | -19.1% (inactive)
76 | CC1=C(CCC(=O)O)c2cc3nc(cc4[nH]c(cc5[nH]c(cc1n2)c(C)c5C1CC1C(=O)O)c(C)c4C1CC1C(=O)O)C(C)=C3CCC(=O)O (stereo not given) | 13.2% (inactive)
77 | C/C(CCC(CC(=O)O)C(C)C)=N\NC(N)=O (stereo not given) | -27.4% (inactive)
78 | CCC(C(=O)O)C(=O)O.[NH2-].[NH2-].[Pt+2] | -9.55% (inactive)
79 | CC1C2=C(CC(C)(C)CC2=O)NC2=C1C(=O)CC(C)(C)C2 | -7.4% (inactive)
80 | Cc1n[nH]c(=O)n1/N=C/c1ccncc1 | -4.35% (inactive)
